Screening data from PubChem.
Sampled rows, rich in hits. Any-hit rate of the full collection: about 3.8%.
MITF act: activators of MITF-driven TRPM1 promoter activity in SK-MEL-5 cells | SK-MEL-5 TRPM1-promoter luciferase, 24 h; % of positive control, neutral wells = 0 | 300,000 compounds, 0.75% hits | activation, % at 12.5 µM | AID 588334;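 active = mean activation of at least 80% with every replicate also reaching 80%; inconclusive = mean reaches 80% but some replicate falls short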;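 note: 0% = neutral control wells and 100% = parthenolide positive control wells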
esBAF inh: SWI/SNF esBAF complex inhibition; reporter increase, % at 12.5 µM; mouse ES cells, Bmi1-luciferase knock-in reporter, 24 h; 100% = twice the neutral-well signal; 350,000 compounds, 2% hits; AID 602393; in the data active = activation above about 40%; inconclusive = no clear call, values can overlap the other calls;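 note: 0% = median of the plate's neutral control wells and 100% = double that signal; a rise in the Bmi1 reporter signal indicates esBAF inhibition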
HSF-1 act: increases HSF-1 driven luciferase reporter signal. 300,000 compounds, 1.7% hits. NIH3T3-HGL HSF-1 luciferase reporter, MG132, 8 h; 100% = twice DMSO control signal. activation, % at 9 µM;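 active = mean replicate activation of at least 50% with a set share of replicates each reaching 50%; inconclusive = only one of those two conditions met; inactive = mean below 50% and too few replicates reaching it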;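 note: 0% = median of the neutral control wells and 100% = twice that signal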
Wnt act: activates Wnt/beta-catenin signaling in a reporter cell assay | activator, plate reader | activation, % at 9.35 µM | 300,000 compounds, 1.2% hits | AID 743398; in the data active = activation above about 30%, passing the limit was not always enough; inconclusive = no clear call, values can overlap the other calls;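 note: 0% = neutral control wells and 100% = positive control wells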
HSF1 inh: HSF1 inhibition; activity change, negative = inhibition, % at 7.5 µM (by protocol); NIH3T3-HGL HSE-luciferase, MG132-induced, luminescence 8 h; active compounds read low; AID 2098; 300,000 compounds, 0.77% hits;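 active = more than half of replicate wells show activity change below -50%, luminescence cut by over half; inconclusive = some wells, but at most half, below -50%; inactive = no replicate well below -50%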;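 note: luciferase reports HSF-1 transcriptional activity via heat shock element; 0% = median of DMSO wells and -100% = zero luminescence signal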
The depositor's hits bear a star; ? = inconclusive; . = no result given.

SMILES	MITF act	esBAF inh	HSF-1 act	Wnt act	HSF1 inh
O=[N+]([O-])c1ccc(NN=C(c2ccccc2)c2ccccc2)nc1	1	-6	.	-1	.
CO[C@@H]1CN(C)C(=O)c2ccc(NC(=O)C3CC3)cc2OC[C@H](C)N(CC2CCOCC2)C[C@H]1C	.	0	.	.	.
C[C@@H]1CN([C@@H](C)CO)C(=O)c2cc(C#Cc3ccncc3)cnc2O[C@H]1CN(C)CC1CCCC1	.	-9	.	.	.
COc1ccc2o/c(=N/NC(=O)c3cccs3)c(C(N)=O)cc2c1	78	.	56*	-1	5
CCN1CCN(C(=O)c2cc3ccc(OC)cc3[nH]2)CC1	95*	29	10	11	1
CN(c1ccc(O)cc1)S(=O)(=O)c1ccc2ccccc2c1	33	58*	28	0	12
C[C@@H]1CN([C@@H](C)CO)C(=O)c2cc(NS(=O)(=O)c3ccc(Cl)cc3)ccc2O[C@@H]1CN(C)Cc1ccc(C(=O)Nc2ccccc2N)cc1	.	-22	.	.	.
NC(=O)NC(=O)COC(=O)c1ccc2noc(-c3ccccc3)c2c1	37	68*	13	1	10
CCc1ccc(-c2ccc(SCc3ccccn3)nn2)cc1	71	63*	42	13	20
CC(C)(C)C(=O)OC/C(N)=N/OC(=O)c1ccc(Cl)cc1	.	.	42	3	15
O=[N+]([O-])c1cc([N+](=O)[O-])c(Oc2c(F)cccc2F)cc1NN1CCCCC1	7	-5	62*	-4	30
O=C(C[C@H]1C=C[C@H](NC(=O)c2ccncc2)[C@@H](CO)O1)NCC1CCCCC1	.	5	.	.	.
Cc1c(NS(=O)(=O)c2cc(C(=O)NCc3cccc(Cl)c3)ccc2Cl)c(=O)n(-c2ccccc2)n1C	-10	4	.	2	.
O=C(NCC[C@H]1CC[C@H](NC(=O)C2CCCCC2)[C@@H](CO)O1)c1cnccn1	.	5	.	.	.
CC1=CC(=NOC(=O)/C=C/c2ccccc2)C=C(C)C1=O	-1	-10	2	.	7
CC(C)(C)C(=O)O/N=C(\N)COc1cccc(Cl)c1	55	81*	26	11	24
Cc1ccc(C(=O)NC2CCC(C)CC2)s1 (stereo not drawn)	50	.	42	62*	31
COc1c(OC(C)=O)ccc(/C=C/c2ccc3ccccc3n2)c1[N+](=O)[O-]	113*	31	65*	26	33
Clc1ccc(-c2ccc(CN3CCCCC3)o2)cc1	.	11	2	2	5
C[C@H](CO)N1C[C@H](C)[C@H](CN(C)C(=O)Nc2ccc3c(c2)OCO3)Oc2ncc(-c3cccnc3)cc2C1=O	.	-4	.	.	.
O=C(NC(=S)Nc1cccc(O)c1)C1CCCCC1	55	42*	.	-4	.
CCNC(=O)[C@H]1[C@H](CO)[C@H]2Cn3c(ccc(-c4ccccc4)c3=O)[C@H]2N1Cc1ccccn1	.	2	.	.	.
O=C(/C=C/c1ccc(F)cc1)NCCC1=CCCCC1	.	78*	49	65*	29
COC(=O)C[C@H]1CC[C@H]2[C@@H](COC[C@H](O)CN2S(=O)(=O)c2ccccc2C)O1	.	0	.	.	.
O=C(Nc1ccc(Br)cc1)c1cc2ccccn2n1	35	.	71*	53*	35
SMILES	MITF act	esBAF inh	HSF-1 act	Wnt act	HSF1 inh
Cc1nc2cc(OCc3cc(C(=O)NC(C)c4cnn(C)c4)no3)ccc2s1 (stereo not drawn)	30	.	12	5	12
COc1cccc(Nc2nc(-c3sc(C)nc3C)cs2)c1	.	71*	41	0	23
O=S(=O)(N[C@H]1CC[C@H](CCn2cc(-c3cccnc3)nn2)O[C@H]1CO)c1ccc(Cl)cc1	.	6	.	.	.
Nc1ccc(C(=O)OCc2nc3ccccc3[nH]2)cc1	10	55*	10	.	7
CC(=O)Nc1ccc2nc(-c3ccccn3)[nH]c2c1	44	33	36	36*	22
N#C/C(=C/c1ccc(N2CCCCC2)cc1)c1cccc(F)c1	21	66*	-17	33*	-9
CNC[C@@H]1Oc2ccc(NC(=O)CCN3CCOCC3)cc2CC(=O)N([C@H](C)CO)C[C@@H]1C	.	-1	.	.	.
